Experimental findings from PubChem BioAssay (NCI) are described below.

This is part of a sample that, as a whole, favours compounds with a hit. Of some 83,000 tested, about 20% had one in any assay.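 Note: values are percent growth. 100 is the growth of untreated cells, values between 100 and 0 indicate rising inhibition; between -100 and 0 indicates cell death.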 Active and inactive are the calls of the source. Rule for the calls: active = growth percent below 10; inactive = the rest.

The experiment deals with MDA-MB-468 breast. The experiment in a line: NCI-60 one-dose screen, 48 h (100 = growth as untreated, 0 = no growth, -100 = all killed). As to conditions: 10 µM unless noted.
As for `CN1CCC(n2cc(Nc3ncc4c(=O)n(-c5c(Cl)cccc5Cl)cc(Br)c4n3)cn2)CC1`, the growth was 12.7% (inactive).

As for `CC12O[C@H](C[C@@H](OC(=O)CCC(=O)O)[C@H]1O)n1c3ccccc3c3c4c(c5c6ccccc6n2c5c31)C(=O)NC4=O`, the growth was 25.9% (inactive).

On to `S=c1nc(-c2ccccc2)oc(=NC2CCCCC2)n1C1CCCCC1`, for which the growth was -42.1% (active).

For the molecule `COc1ccc([C@H]2C(=O)N(c3cc(OC)c(OC)c(OC)c3)[C@@H]2c2ccc(OC)c(O)c2)cc1`, the growth is -2.22% (active).

As to `C=CCN1C(=O)/C(=c2\sc3n(c2=O)NC2C(N=3)N(CC)C(=O)N2CC)c2ccccc21` (centres undefined), the growth was 44.6% (inactive).

Regarding `CNc1cc2nc3cc(NC)c(C)cc3cc2cc1C`, the growth was -11.5% (active).

On to `COc1ccc(N/N=C/c2cn(-c3ccc(C(=O)O)cc3)nc2-c2cc3ccccc3oc2=O)cc1`, for which the growth was 107% (inactive).

As to `Cc1nn(-c2ccccc2)c2nc3c(nc12)C(=O)CCC3`, the growth was 88.3% (inactive).

As to `COc1ccc(C2CC(c3ccc(Nc4ccnc5cc(Cl)ccc45)cc3)=NN2c2ccccc2)cc1` (centres undefined), the growth was 101% (inactive).

Regarding `C=C(C)CCCC(C)CC#N` (centres undefined), the growth was 93.3% (inactive).

As to `COc1ccc2c(c1)C(=O)/C(=C/c1ccc([N+](=O)[O-])s1)O2`, the growth was -22.9% (active).

For the molecule `CN1CCN(Cc2ccc(NC(=O)c3cncc(C#Cc4cnc(N)c5cnccc45)c3)cc2C(F)(F)F)CC1`, the growth is 6.98% (active).

As for `COc1ccc(-c2nc(SCC(C)C)nc(Nc3ccccc3)c2C#N)cc1`, the growth was 80.7% (inactive).

Consider `COc1ccc(C(=O)c2c(N)c(C#N)cn2-c2ccc(Cl)cc2Cl)cc1`, for which the growth was 89.5% (inactive).
